HTR2A ag = mouse Htr2a agonists via beta-arrestin recruitment, primary screen, cell-based, luminescence; 5-hydroxytryptamine receptor 2A (Mus musculus), P35363; CHO-K1 mHTR2A beta-arrestin complementation; percent of 30 µM serotonin response; activation, % at 7.6 µM; 360,000 tested, 0.66% active;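 active means activation above a run cutoff, the mean activation of all tested compounds plus 3 SD, cut at about 14% in these data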;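 further: 0% = plate median of compound wells and 100% = 30 µM serotonin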
HTR5A ag ctr = HTR5A agonists in luminescence cell assay, primary screen, counter-screen for OPRM1-OPRD1 heterodimer agonist project, full-deck HTS. 5-hydroxytryptamine receptor 5A (Homo sapiens), P47898. cell-based. activation, % at 9.3 µM. 340,000 tested, 0.61% active. AID 504692, 2011; in the data active means activation mostly above about 9.5%, no sharp cut-off; inactive means mostly below about 7.6%;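 further: 0% = cells with vehicle only and 100% = reference agonist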
Target sequence (P47898 whole entry, looked up): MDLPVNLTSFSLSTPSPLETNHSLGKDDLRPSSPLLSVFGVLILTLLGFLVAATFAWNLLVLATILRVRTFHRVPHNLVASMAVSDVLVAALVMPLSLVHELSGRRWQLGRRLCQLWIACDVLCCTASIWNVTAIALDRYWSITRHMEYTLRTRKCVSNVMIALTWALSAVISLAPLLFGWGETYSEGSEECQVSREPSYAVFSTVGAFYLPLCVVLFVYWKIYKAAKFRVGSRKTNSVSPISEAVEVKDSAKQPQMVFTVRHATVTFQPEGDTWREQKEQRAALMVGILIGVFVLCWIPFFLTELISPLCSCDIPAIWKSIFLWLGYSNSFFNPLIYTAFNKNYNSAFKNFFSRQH
MOR-DOR ag-1 = agonists of OPRM1-OPRD1 heterodimerization, primary screen, cell-based, luminescence; Mu-type opioid receptor (Homo sapiens) + Delta-type opioid receptor (Homo sapiens), …; cells; activation, % at 9.3 µM; 340,000 tested, 0.3% active;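 further: 0% = vehicle-treated cells and 100% = reference agonist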
HTR5A inv ctr = HTR5A inverse agonists in luminescence cell assay, primary screen, counter-screen for OPRM1-OPRD1 heterodimer inverse agonist project, full-deck HTS | inhibition, % at 9.3 µM | HTR5A cell line, inverse agonism | AID 504634, 2011 | 340,000 tested, 0.083% active; in the data active means inhibition mostly above about 23%, no sharp cut-off; inactive means mostly below about 18%;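 further: 0% = cells with DMSO and 100% = no-cell wells with DMSO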
OPRM1-OPRD1 inv = inverse agonists of MOR-DOR heterodimerization, primary screen, cell-based, luminescence; cell-based MOR-DOR heterodimer luminescence, inverse agonism; AID 504357, 2011; inhibition, % at 9.3 µM; Mu-type opioid receptor (Homo sapiens) + Delta-type opioid receptor (Homo sapiens), …; 340,000 tested, 0.21% active; in the data active means inhibition above about 22%, passing the limit was not always enough;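 further: 0% = cells with DMSO and 100% = wells without cells with DMSO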
MOR-DOR ag-2 = OPRM1-OPRD1 heterodimerization promoters, counter-screen for HTR5A agonist project, cell-based, luminescence; shares compounds with HTR5A ag ctr; U2OS counter-screen cells, complementation luminescence, 3 h; activation, % at 9.3 µM; 800 tested, 13% active; AID 504913, 2011
HTR5A ag confirm = HTR5A agonists, retest of hits, confirmation, cell-based, luminescence | shares compounds with HTR5A ag ctr | HTR5A agonist cell assay | activation, % at 9.3 µM | 800 tested, 17% active | AID 504915, 2011; in the data active means activation above about 17%;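 further: 0% = cells with vehicle only and 100% = full reference agonist response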
Starred values were filed as active, the others as inactive; nt = no result given; ! = a repeat was not active. A selection: hits, their analogues and other compounds. The true share with any hit is near 1.6%. Unless noted, no stated cut-off is given here; in the data, active means activation above about 18%; inactive means the rest.

SMILES	HTR2A ag	HTR5A ag ctr	MOR-DOR ag-1	HTR5A inv ctr	OPRM1-OPRD1 inv	MOR-DOR ag-2	HTR5A ag confirm
NC(=O)c1cc([N+](=O)[O-])ccc1NCc1cnccn1	1.4	21.7*	-1.5	9.1	8.4	1.3	-0.1
O=C(c1c(F)cccc1Cl)N(Cc1ccco1)C1CCS(=O)(=O)C1 (stereo not drawn)	-0.4	nt	nt	nt	nt	nt	nt
c1cncc(-c2nc3ccccn3c2Nc2ccc3c(c2)OCCO3)c1	9.2	29.6*	2.1	-64.8	-12.6	1.2	-2.8
CCOC(=O)c1cc(C(=O)c2cccs2)n2ccc(C(C)=O)cc12	0.0	19.9*	-2.6	-55.0	14.5	3.1	-2.0
O=C(NCCc1c[nH]c2ccccc12)/C(=C\c1cccnc1)NC(=O)c1ccccc1Br	9.9	21.7*	-1.9	-37.0	10.1	0.3	2.2
Cc1ccc2nc3c(c(Nc4ccc5c(c4)OCCO5)c2c1)CCC3	-3.6	41.4*	-1.8	-190.1	9.5	1.6	59.5*
COc1cccc(-c2nc3nc(C)cc(C)n3c2NCc2ccccc2)c1	4.6	nt	nt	nt	nt	nt	nt
COc1ccc([C@H]2C[C@H](O)[C@@H](n3cc(COC(=O)c4ccccc4)nn3)CN2C(=O)C2CCCCC2)cc1	3.0	nt	nt	nt	nt	nt	nt
COc1ccc(/C=N/NC(=O)c2ccn[nH]2)cc1COc1ccc(Cl)cc1Cl	-2.9	25.6*	7.1	-67.2	-44.4	1.3	-0.9
CC(=O)N1Cc2cc(C(=O)NCC(F)(F)F)nc(-c3cccc(-c4cccnc4)c3)c2[C@@H]1CCO	-0.7	nt	nt	nt	nt	nt	nt
COc1ccc(NS(=O)(=O)c2cccc(C(=O)N3CCN(Cc4cc(OC)ccc4OC)CC3)c2)cc1	9.9	14.6*	0.3	-15.6	-1.7	135.3*	-4.8
COc1ccc(CNC(=O)C2CCN(S(=O)(=O)c3ccccc3)CC2)cc1	1.3	20.7*	-1.1	-49.8	5.6	2.5	0.9
COc1cc([N+](=O)[O-])ccc1NC(=O)/C=C/C(=O)O	0.7	-0.2	-2.0	-31.9	10.6	nt	nt
Cc1cc2c(cc1C)-c1nnnn1C(N1CCCCC1)C(=O)N2 (stereo not drawn)	-0.5	nt	nt	nt	nt	nt	nt
CC(=O)N1CCc2c(sc(NC(=O)C3CC3)c2-c2nc3ccccc3s2)C1	13.2	16.1*	-1.9	-47.1	10.9	2.3	0.6
CCOc1cc(C(=O)OCc2ccc([N+](=O)[O-])cc2)ccc1OCC(=O)N1CCOCC1	-3.0	16.7*	-0.1	-43.4	0.4	0.7	0.7
CCCCCCCCN1C(=O)[C@H](CC(=O)NCCCOC)C[C@@]2(C(=O)OC)CCCCC=C12	-5.0	nt	nt	nt	nt	nt	nt
O=S1(=O)N[C@H](Cc2ccccc2)COc2cccc(N3CCN(Cc4ccccc4F)CC3)c21	-6.4	nt	nt	nt	nt	nt	nt
CN1CCN(C2OC(=O)c3ccccc32)CC1 (stereo not drawn)	-0.2	5.5	-2.8	-14.3	13.8	nt	nt
O=S(=O)(c1cnc(Cl)c(Cl)c1)N1CCc2ccccc21	-2.2	15.9*	5.5	-45.7	-29.8	121.4*	-0.8
O=C(OCC(=O)c1ccc[nH]1)c1ccccc1	3.3	-1.0	-1.5	-27.6	7.7	nt	nt
CS(=O)(=O)N1CCCC(C(=O)NCc2ccc(F)cc2)C1 (stereo not drawn)	-2.7	15.8*	-0.1	-20.6	0.4	16.7	8.1
O=C(c1ccc(Cl)c(S(=O)(=O)N2CCCCCC2)c1)N1CCCCC1	-4.0	-2.6	-5.1	-5.2	16.6	nt	nt
CC(=O)Nc1ccc(-c2ccnc3c2CC(C)(C(=O)Nc2cccc(C(C)=O)c2)O3)cc1 (stereo not drawn)	-1.7	nt	nt	nt	nt	nt	nt
Cc1sc2ncnc(N3CCCCC3C)c2c1C (stereo not drawn)	0.5	1.3	3.5	-5.0	-18.1	nt	nt
SMILES	HTR2A ag	HTR5A ag ctr	MOR-DOR ag-1	HTR5A inv ctr	OPRM1-OPRD1 inv	MOR-DOR ag-2	HTR5A ag confirm
OC(c1ccc(F)cc1)c1nc(-c2ccc(Cl)cc2)cs1 (stereo not drawn)	-5.2	nt	nt	nt	nt	nt	nt
COc1ccc(C(=O)NCC(c2ccco2)N2CCOCC2)cc1 (stereo not drawn)	0.3	nt	nt	nt	nt	nt	nt
COc1ccc(C2CC(=O)C=C3c4ccc(OC)cc4CCC32)cc1 (stereo not drawn)	4.4	nt	nt	nt	nt	nt	nt
COc1ccccc1N1CCN(C(=O)c2ccc(Cn3c(=O)[nH]c4ccsc4c3=O)cc2)CC1	-0.9	16.0*	-0.1	9.2	0.8	0.1	12.4
Cc1cccc(C(=O)Nc2sc(C)c(-c3ccccc3)c2C#N)c1	-1.7	16.8*	6.7	-22.2	-39.7	2.0	3.1
CC(C)Oc1ccc(C(=O)Nc2ccc(N3CCCC3)cc2)cc1	0.8	16.9*	2.1	2.8	-11.8	1.2	2.7
CCCCS(=O)(=O)/C=C\C1C2C=CC(C2)C1S(=O)(=O)CCCC (stereo not drawn)	-3.2	-2.7	-1.2	7.5	6.8	nt	nt
Cc1c(CCOC(=O)C2C3CC4CC(C3)CC2C4)sc[n+]1CC(=O)c1ccc(Br)cc1 (stereo not drawn)	-9.0	17.7*!	2.5	-42.2	-10.2	17.8	1.9
NS(=O)(=O)c1ccc(NC(=O)Cn2ncc3c2-c2ccccc2OC3)cc1	1.6	18.7*	4.7	-57.0	-27.7	0.1	4.4
CNC(=O)c1sc(-c2cccnc2)nc1C	1.6	18.1*	-3.4	-49.8	14.6	1.1	0.5
O=C(NCC1CC1)c1cc2c(c(-c3cccc(-c4ccccc4F)c3)n1)[C@@H](CCO)N(C(=O)CC1CC1)C2	-8.2	nt	nt	nt	nt	nt	nt
O=C(ONC1=NCCCCC1)c1ccc(Cl)cc1	1.1	25.3*	14.3	-65.2	-71.8	4.2	-0.4
COc1cc(OC)cc(C(=O)Nc2nnc(NC(=S)Nc3ccccc3)s2)c1	3.5	15.1*	-0.1	-14.6	0.6	2.4	-2.6
O=C(c1ccc2c(Cl)c3c(nc2c1)CCCC3)N1CCN(c2ccc(F)cc2)CC1	-1.6	15.7*	1.3	-41.1	-7.8	5.4	4.7
FC(F)(F)c1ccc(NCc2ccccn2)nc1	2.0	-0.7	-2.0	2.7	11.7	nt	nt
COC(=O)[C@@]1(Cc2ccc(OC)cc2)[C@H]2c3cc(C(=O)N(C)C)n(Cc4c(CO)[nH]cc(C)c4=O)c3C[C@H]2CN1C(=O)c1ccccc1	-3.9	1.5	-2.7	-3.9	15.7	nt	nt
C/C(=N\Nc1cc(C)nc(-c2ccccc2O)n1)c1ccccc1	-4.4	-1.5	3.3	3.8	-19.3	nt	nt
N/C(=N\OC(=O)c1ccc(Cl)cc1[N+](=O)[O-])c1ccccn1	9.8	25.6*	10.9	-2.4	-54.4	-0.2	-5.5
